Sfp inh = Sfp phosphopantetheinyl transferase inhibition | Q9F4F7 | Biochemical Sfp PPTase activity, qHTS | Potency, µM, for inactives: largest response in the series, negative = inhibition, most hits filed as inhibitors | actives 3.5% (n = 310,000);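 also: the enzyme is Sfp with the accession as filed and its product quenches rhodamine fluorescence; 0% = enzyme reaction without inhibitor and -100% = no enzyme wells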
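Sfp 15 nM + cpd, 15 min RT; start w/ rhodamine-CoA 5 uM, BHQ-2-YbbR 12.5 uM (final); 50 mM Hepes pH 7.6, 10 mM MgCl2, 0.01% NP-40, 0.01% BSA; read 525/598 nm at 0 and 30 min.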
G9a inh = inhibitors of human histone lysine methyltransferase G9a; G9a H3K9 monomethylation, AlphaScreen, 2 h; Potency, µM (series often up to 102 µM), inactives show top-dose activity, negative = inhibition, most hits filed as inhibitors; actives 8.8% (n = 350,000); also: % is scaled to controls: 0 for no effect and ±100 for the full control effect; nearly all actives have a fitted effect of over 75% in size
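Readings reflect AlphaScreen signal from monomethyl-H3K9 antibody detection. HMT at 20 nM; substrate b-H3K9 500 nM; cofactor SAM 20 uM; 2 h RT reaction; compounds tested as titrations in qHTS with 15 min preincubation.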
BAZ2B block = inhibitors of human BAZ2B bromodomain; AlphaScreen BAZ2B-H3K14Ac peptide displacement; Potency, µM (top dose mostly 114 µM), inactives show top-dose activity change, negative = inhibition, usual class: inhibitors; actives 4.4% (n = 360,000); AID 504333; also: % is scaled to controls: 0 for no effect and ±100 for the full control effect; nearly all actives have a fitted effect of over 60% in size
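Inhibition is scored as reduced AlphaScreen emission. The BAZ2B/b-H3(5-23)K14Ac complex (50 nM each) in PBS pH 7.4, 0.01% Tween-20 meets compound (up to 110 uM) for 30 min at RT before bead addition.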
L3MBTL1 inh-1 = inhibitors of human L3MBTL1 | actives 0.66% (n = 230,000) | AlphaScreen L3MBTL1–H3K9me1 peptide binding | AID 485360 | Q9Y468 | Potency, µM (titrated, usually from 57.1 µM), for the others: top-dose activity, negative = inhibition, usual class: inhibitors; also: % is scaled to controls: 0 for no effect and ±100 for the full control effect; nearly all actives have a fitted effect of over 60% in size
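L3MBTL1 50 nM + b-AHA-H3(1-15)K9me1 75 nM, 30 min RT; compound added, 30 min RT; streptavidin donor/Ni-chelate acceptor beads 10 ug/mL each final, 30 min RT dark; AlphaScreen read.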
HP1b binding inh = HP1-beta chromodomain-methylated histone interaction inhibition | P83916 | AlphaScreen HP1-beta / biotin-H3K9me3 peptide binding | Potency, µM (highest dose often 114 µM), without a hit: at the top dose activity change, negative = inhibition, actives largely listed as inhibitors | actives 0.56% (n = 390,000) | AID 540317; also: nearly all actives have a fitted effect of over 70% in size
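HP1-beta protein (50 nM final) preincubated 30 min at room temperature with biotinylated H3(1-18)K9me3 peptide (50 nM) in PBS pH 7.4, 0.01% Tween-20, then compound added for 30 min. AlphaScreen streptavidin donor/nickel chelate acceptor beads (10 ug/mL final), 30 min dark, luminescence read.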
JMJD2A Tudor inh = inhibitors of human JMJD2A Tudor domain. O75164. AlphaScreen JMJD2A-Tudor / H3K4me3 peptide binding. Potency, µM (doses to about 114 µM), for inactives: at the top dose activity change, negative = inhibition, hits mostly inhibitors. actives 4.4% (n = 390,000). AID 504339; also: % is scaled to controls: 0 for no effect and ±100 for the full control effect; nearly all actives have a fitted effect of over 50% in size
L3MBTL1 inh-2 = blocks human L3MBTL1 methyl-lysine binding; L3MBTL1 methyl-lysine binding inhibition, biochemical qHTS; shares compounds with L3MBTL1 inh-1; actives 91% (n = 500); AID 540279; Potency, µM, actives largely listed as inhibitors; also: nearly all actives have a fitted effect of over 70% in size
L3MBTL1 ctr = AlphaScreen signal inhibition, L3MBTL1 hit counter-screen | shares compounds with L3MBTL1 inh-1 | AlphaScreen counterscreen, signal inhibition | Potency, µM (titrated, usually from 57.1 µM), inactives show at the highest dose activity change, negative = inhibition, usual class: inhibitors | 500 tested, under 10 active | AID 602224; also: 0% is about no effect
* hit, by the source's call; [ ] = another dose, or the depositor's remark. A selection: hits, their analogues and other compounds. The true share with any hit is near 12%. Calls follow the shape of the dose curve; as a rule, active = well fitted curve in the direction sought with a large enough effect; inconclusive = small, poorly fitted or top-dose-only effect, or another doubt; inactive = no such curve, though single readings can be large; an effect the other way counts as inactive or inconclusive. Potency is read from the fitted curve at half-maximal effect.

Screening O=C(O)CCCN1C(=O)/C(=C\c2ccc(-c3nc4ccccc4s3)o2)SC1=S returned Sfp inh 50.1µM*, BAZ2B block 7.94µM*, L3MBTL1 inh-1 3.55µM*, HP1b binding inh 17.8µM*, JMJD2A Tudor inh -31.6%[11.4 µM], L3MBTL1 inh-2 4.23* and L3MBTL1 ctr inconclusive.
For Nc1ncnc(Nc2ccccc2C(F)(F)F)n1 the results were Sfp inh 6.8%, G9a inh -2.6%, BAZ2B block 6.9%, L3MBTL1 inh-1 2.6%, HP1b binding inh 20.9% and JMJD2A Tudor inh 4.6%.
`O=C(O)[C@H]1Cc2ccccc2CN1S(=O)(=O)c1ccc(F)cc1` gave Sfp inh 27.2%, G9a inh -6.7%, BAZ2B block -2.3%, L3MBTL1 inh-1 3.1%, HP1b binding inh 31.4% and JMJD2A Tudor inh -6.3%.
For CCOC(=O)C(C)Sc1nc(-c2ccccn2)ncc1OC (stereo not given) the results were Sfp inh 35.5µM*, G9a inh -26.1%, BAZ2B block 3.16µM*, L3MBTL1 inh-1 25.1µM*, HP1b binding inh 8.6%, JMJD2A Tudor inh -17.3%[11.4 µM], L3MBTL1 inh-2 26.7* and L3MBTL1 ctr inconclusive.
COc1ccc(Cl)c2c1[nH]c1nc(SCc3cccnc3)nnc12 was read as Sfp inh 2.4%, G9a inh inconclusive, BAZ2B block -11.0%, L3MBTL1 inh-1 -10.2%, HP1b binding inh 28.1% and JMJD2A Tudor inh -1.0%.
CNc1nc(C(=O)O)nc(N2CCOCC2)n1 was read as Sfp inh 56.2µM*, G9a inh 5.62µM*, BAZ2B block 11.2µM*, L3MBTL1 inh-1 20µM*, HP1b binding inh -15.0%, JMJD2A Tudor inh 4.47µM*, L3MBTL1 inh-2 inconclusive and L3MBTL1 ctr inconclusive.
`Cc1cccc(/C=C(\C(=O)O)c2ccc(S(=O)(=O)N3CCCC3)s2)c1` gave L3MBTL1 inh-1 28.2µM*, HP1b binding inh -9.6%, JMJD2A Tudor inh inconclusive, L3MBTL1 inh-2 5.32* and L3MBTL1 ctr 2.8%.
For O=C1CCCC2=C1C(c1ccc(O)c(O)c1)c1c(ccc3ncccc13)N2 (stereo not given) the results were Sfp inh 7.94µM*, G9a inh 3.55µM*, BAZ2B block 44.7µM*, L3MBTL1 inh-1 2µM*, HP1b binding inh inconclusive, JMJD2A Tudor inh -18.8%[11.4 µM], L3MBTL1 inh-2 21.2* and L3MBTL1 ctr 13.6%.
COc1ccc(N2Cc3cccc(C(=O)NC(C)CCc4ccco4)c3C2=O)cc1 (stereo not given) was read as Sfp inh 44.7µM*, G9a inh inconclusive, BAZ2B block 35.5µM*, L3MBTL1 inh-1 14.1µM*, HP1b binding inh inconclusive, JMJD2A Tudor inh 44.7µM*, L3MBTL1 inh-2 2.67* and L3MBTL1 ctr 9.3%.
Screening COc1ccc(-n2cccc2/C=C2\C(=N)N3N=C(c4ccco4)SC3=NC2=O)cc1 returned Sfp inh -7.0%, G9a inh inconclusive, BAZ2B block 39.8µM*, L3MBTL1 inh-1 15.8µM*, HP1b binding inh -13.7%, JMJD2A Tudor inh 14.1µM*, L3MBTL1 inh-2 2.67* and L3MBTL1 ctr inconclusive.
For NC(=S)Nc1ccc(F)c(F)c1F the results were Sfp inh 16.9%, G9a inh -5.0%, BAZ2B block -23.0%, HP1b binding inh 60.4% and JMJD2A Tudor inh -3.3%.
For COc1ccc(NC(=O)CCNC(=O)c2ccc([N+](=O)[O-])cc2)cc1S(=O)(=O)N1CCOCC1 the results were G9a inh inconclusive, BAZ2B block 11.0%, L3MBTL1 inh-1 -8.2%, HP1b binding inh 27.6% and JMJD2A Tudor inh -9.7%.
`COc1cccc(CNC(=O)CN2c3cccc4cccc(c34)S2(=O)=O)c1` gave G9a inh inconclusive, BAZ2B block 50.1µM*, L3MBTL1 inh-1 31.6µM*, HP1b binding inh 3.2%, JMJD2A Tudor inh inconclusive, L3MBTL1 inh-2 26.7* and L3MBTL1 ctr 6.6%.
COc1ccc(S(=O)(=O)/N=C2/NC(=O)/C(=C/c3ccco3)S2)cc1 was read as Sfp inh -15.5%, G9a inh inconclusive, BAZ2B block inconclusive, L3MBTL1 inh-1 35.5µM*, HP1b binding inh 12.3%, JMJD2A Tudor inh inconclusive, L3MBTL1 inh-2 18.9* and L3MBTL1 ctr -1.3%.
Screening C/C(=N/NS(=O)(=O)c1cc(C)ccc1C)c1c[nH]c2ccccc12 returned Sfp inh 5.5%, G9a inh inconclusive, BAZ2B block -21.1%, HP1b binding inh 15.7% and JMJD2A Tudor inh -14.0%.
`COc1ccc(N=C2SCC(=O)N2c2ccc(OC)cc2)cc1` gave Sfp inh -1.3%, G9a inh 0.5%, BAZ2B block 4.7%, HP1b binding inh 18.5% and JMJD2A Tudor inh -18.5%.
For O=C(NC1CCCCC1)c1ccc(Cn2c(SCc3cccc(F)c3)nc3cccnc32)cc1 the results were G9a inh -14.9%[59 µM], BAZ2B block -2.3%, HP1b binding inh 24.4% and JMJD2A Tudor inh -21.5%.
O=C(OCC(=O)N1CCc2ccccc21)c1ccc(Cl)nc1 was read as Sfp inh 11.7%, BAZ2B block 8.6%, L3MBTL1 inh-1 7.8%, HP1b binding inh 7.5% and JMJD2A Tudor inh -11.5%.
`Cc1cc(=O)c2cc3nc(-c4cccnc4)oc3c(Br)c2o1` gave Sfp inh -3.8%, G9a inh 39.8µM*, BAZ2B block 79.4µM*, L3MBTL1 inh-1 31.6µM*, L3MBTL1 inh-2 5.97* and L3MBTL1 ctr -2.7%.
c1ccc(-c2nc(-c3ccncc3)n[nH]2)nc1 was read as Sfp inh 14.1µM*, BAZ2B block 2.51µM*, L3MBTL1 inh-1 3.16µM*, HP1b binding inh 63.3%, JMJD2A Tudor inh 2.82µM*, L3MBTL1 inh-2 4.74* and L3MBTL1 ctr -94.7%.
`COc1ccc(S(=O)(=O)Cc2ccc(C(=O)N3CCN(c4ccccn4)CC3)o2)cc1` gave Sfp inh -7.8%, G9a inh -6.9%, BAZ2B block 6.9%, HP1b binding inh 52.2% and JMJD2A Tudor inh -13.1%.
`COc1cnc(-c2ccccn2)nc1N(C)C` gave Sfp inh 15.8µM*, G9a inh -40.5%, BAZ2B block 4.47µM*, L3MBTL1 inh-1 3.98µM*, HP1b binding inh 39.3%, JMJD2A Tudor inh 22.4µM*, L3MBTL1 inh-2 6.7* and L3MBTL1 ctr -80.5%.

Bioassay records (PubChem)
